Laboratory results from PubChem BioAssay AID602243 (Broad Institute, 2012).
This is one part of the list. The source made the active and inactive calls. The rule behind the calls is not given here.

Assay: V. cholerae lux activation without autoinducers – BH1578 luxS cqsA deficient, cherry-pick, plate reader, dose response (AID 602243)
Details: V. cholerae BH1578 lux reporter, luminescence, 6 h; series mostly up to 50 µM

Structure (SMILES)	outcome
O=C(CN1CCC(O)(c2cccc(C(F)(F)F)c2)CC1)NCCc1ccccc1	inactive
O=C(Nc1ccc2oc(-c3ccc4ccccc4c3)nc2c1)c1cccs1	inactive
O=C(NCc1ccccn1)c1c(O)c2c([nH]c1=O)CCCC2	inactive
CCCn1nnnc1NCc1ccc(OC)cc1	inactive
CC1CN(C(=O)COC(=O)c2cccc(NS(=O)(=O)c3ccccc3)c2)CC(C)O1 (stereo not drawn)	inactive
NNC(=O)c1nnn(-c2nonc2N)c1CN1CCCC1	inactive
COc1ccc2[nH]c(=O)c(CNc3ccc(C)c(C)c3)cc2c1	inactive
CCN(CC(=O)NCc1ccc(Cl)cc1)C(=O)CSc1ccccc1	inactive
COc1ccc(OCc2cn3c(C)cc(C)nc3n2)cc1	inactive
CCN(CC)c1nc(-c2ccccc2)cc(C(F)(F)F)c1C#N	inactive
CN(CC(=O)Nc1ccc(OC(F)(F)F)cc1)C(=O)C1CCC1	inactive
CC(=O)N1CCN(C(=O)c2cc(-c3ccc(Cl)s3)nc3ccccc23)CC1	inactive
CCc1cccc(C)c1N(C(=O)Cn1c(CO)nc2ccccc21)C(C)COC (stereo not drawn)	inactive
CCCn1nnnc1NCc1ccc(CC)cc1	inactive
COc1ccccc1CCNC(=O)C(=O)NCCC1CCCCN1S(=O)(=O)c1cccs1 (stereo not drawn)	inactive
CCC(C)(C)n1nnnc1CN1CCN(c2nc3ccc(C)cc3cc2C#N)CC1	inactive
COc1ccc(S(=O)(=O)N2CCN(c3cnccn3)CC2)cc1	inactive

Structure (SMILES)	outcome
COc1ccc(Cl)cc1NC(=O)COC(=O)c1ccc(Br)o1	inactive
COc1ccc(CNc2nnnn2C)cc1	inactive
COc1ccc(Cl)cc1NC(=O)CN(C)C(=O)CNC(=O)C12CC3CC(CC(C3)C1)C2	inactive
COc1cc(S(=O)(=O)N(Cc2cccs2)C2CC2)ccc1-n1cnnn1	inactive
CCOC(=O)C1(CCOc2ccccc2)CCN(Cc2cc(OC)cc(OC)c2)CC1	inactive
Cc1onc(-c2ccccc2)c1C(=O)N1CCOCC1	inactive
CCOc1ccc(CCNC(=O)C2CCN(c3ccc(N4CCOCC4)nn3)CC2)cc1OCC	inactive
CC(C)CNC(=O)COC(=O)/C=C/c1ccco1	inactive
Cc1cccc(C(=O)OCC(=O)NCC(C)C)c1O	inactive
O=C(NCCS(=O)(=O)N1CCN(c2ccccc2)CC1)c1ccco1	inactive
O=C(Cc1ccc2c(c1)CCCC2)Nc1ccccc1Cl	inactive
NC(=O)c1nsc(C(=O)N(CC(=O)NCc2ccc(F)cc2)Cc2ccco2)c1N	inactive
COc1ccc(N(CC(=O)NC2CCCCC2)C(=O)CNC(=O)c2ccco2)c(OC)c1	inactive
COCCn1nnnc1CN1CCC(NC(=O)Nc2cccc(OC)c2)CC1	inactive
CCCS(=O)(=O)N1CCCC(C(=O)N2CCN(c3ccccc3)CC2)C1 (stereo not drawn)	inactive
CC(C)CC(=O)N1CCN(Cc2ccccc2Br)CC1	inactive
